Our source for the outcome and AC50 values is PubChem BioAssay (EPA / NIEHS).

Read-out in assay [1]: xenobiotic metabolism (CYP1A1), CYP1A1 (gene 1543)
Put plainly: CLD_CYP1A1_6hr: CellzDirect (CLD) Gene Expression Assay for xenobiotic metabolism (CYP1A1) at 6 hours (AID 2283661).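 On AC50: potency for transcript induction above DMSO vehicle baseline.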 The gist of the method:
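Primary human hepatocytes from two donors, compound versus 0.2% DMSO vehicle. CYP1A1 mRNA measured 6 h after dosing by quantitative nuclease protection assay with chemiluminescent read-out; induction fitted relative to DMSO, cytotoxicity flagged by microscopy.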

Read-out in assay [2]: alkyl and aryl transferase (GSTA2), GSTA2 (gene 2939)
The assay can be described thus: CLD_GSTA2_6hr: CellzDirect (CLD) Gene Expression Assay for alkyl and aryl transferase (GSTA2) at 6 hours (AID 2283666). The method, boiled down: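 Primary human hepatocytes from two donor preparations were dosed daily with fresh compound at multiple concentrations, 0.2% DMSO vehicle. GSTA2 mRNA was measured at 6 hours by qNPA chemiluminescence; induction fitted relative to DMSO, with cytotoxicity flagged morphologically.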

Read-out in assay [3]: xenobiotic metabolism (CYP1A1), CYP1A1 (gene 1543)
Put plainly: CLD_CYP1A1_24hr: CellzDirect (CLD) Gene Expression Assay for xenobiotic metabolism (CYP1A1) at 24 hours (AID 2283673). The method, boiled down: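 Primary human hepatocytes dosed daily with fresh solutions in 0.2% DMSO vehicle. mRNA measured at 24 h by quantitative nuclease protection assay with chemiluminescence; gain-of-signal fit versus DMSO, with morphology-based cytotoxicity flags.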

Read-out in assay [4]: ABC Transporter (ABCB11), ABCB11 (gene 8647)
Put plainly: CLD_ABCB11_6hr: CellzDirect (CLD) Gene Expression Assay for ABC Transporter (ABCB11) at 6 hours (AID 2283675).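 Further: hits raise ABCB11 mRNA level so AC50 marks induction.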 The method, boiled down:
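Human primary hepatocytes (two donor preparations) given fresh chemical daily at multiple concentrations, vehicle 0.2% DMSO. ABCB11 mRNA induction measured 6 h after dosing by qNPA chemiluminescence versus DMSO; cytotoxicity annotated from morphology.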

Read-out in assay [5]: Cytochrome P450 2C19 (Homo sapiens) (UniProt P33261)
The assay can be described thus: CLD_CYP2C19_6hr: CellzDirect (CLD) Gene Expression Assay for xenobiotic metabolism (CYP2C19) at 6 hours (AID 2283678). The method, boiled down:
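Primary human hepatocytes from two donor preparations were dosed daily, with 0.2% DMSO as vehicle, and harvested 6 h after dosing. CYP2C19 mRNA induction was measured by qNPA chemiluminescence and fitted as gain of signal against DMSO.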

Assay [6] in a line: CCTE_Padilla_ZF_144hpf_TERATOSCORE: (Legacy) CCTE's 144 Hour Post-fertilization zebrafish Assay Teratoscore, Padilla Lab (AID 2283679; active means hit-call score of the fitted dose curve at least 0.9, where 1 is the maximum; inactive means score below 0.9;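 on AC50: zebrafish embryos with chorions exposed by immersion from 6-8 hpf to 5 dpf with daily renewal; teratogenicity score from eye scoring of death hatching and malformations at 144 hpf; higher score means more developmental defects relative to DMSO baseline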). The method, boiled down:
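Larvae scored by eye at 144 hpf for death, hatching and malformations after a day in clean Hanks'. Before that, daily-renewed exposure at 80 uM (0.4% DMSO, 26C) from roughly 6-8 hpf through 5 dpf, 4 embryos per chemical.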

Read-out in assay [7]: Cytochrome P450 3A4 (Homo sapiens) (UniProt P08684)
The assay can be described thus: CLD_CYP3A4_6hr: CellzDirect (CLD) Gene Expression Assay for xenobiotic metabolism (CYP3A4) at 6 hours (AID 2283680). The method, boiled down: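 Primary human hepatocytes (two donor preparations) dosed; CYP3A4 mRNA harvested at 6 h and quantified by qNPA chemiluminescence. Gain of signal fitted against 0.2% DMSO vehicle; cytotoxicity flagged by phase-contrast morphology.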

Read-out in assay [8]: xenobiotic metabolism (CYP1A2), CYP1A2 (gene 1544)
Put plainly: CLD_CYP1A2_24hr: CellzDirect (CLD) Gene Expression Assay for xenobiotic metabolism (CYP1A2) at 24 hours (AID 2283683). The method, boiled down: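 Primary human hepatocytes from two donor preparations dosed daily with multiple concentrations of chemical, 0.2% DMSO vehicle. CYP1A2 mRNA at 24 h quantified by qNPA chemiluminescence; gain of signal analyzed relative to DMSO. Cytotoxicity flagged by phase-contrast morphology.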

Read-out in assay [9]: ABC Transporter (ABCB1), ABCB1 (gene 5243)
The assay can be described thus: CLD_ABCB1_24hr: CellzDirect (CLD) Gene Expression Assay for ABC Transporter (ABCB1) at 24 hours (AID 2283684). The gist of the method:
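Primary human hepatocytes, two donor preparations, dosed daily with fresh solutions; vehicle 0.2% DMSO; harvested at 24 h. ABCB1 mRNA measured by quantitative nuclease protection assay (chemiluminescence); morphology-based cytotoxicity annotated.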

Read-out in assay [10]: Cytochrome P450 2B6 (Homo sapiens) (UniProt P20813)
Put plainly: CLD_CYP2B6_24hr: CellzDirect (CLD) Gene Expression Assay for xenobiotic metabolism (CYP2B6) at 24 hours (AID 2283686). The method, boiled down:
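Primary human hepatocytes dosed daily for two days with fresh solutions, harvested at 24 hours; mRNA induction quantified by qNPA chemiluminescence, gain of signal vs 0.2% DMSO vehicle. Cytotoxicity annotated from phase-contrast morphology.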

Read-out in assay [11]: Cytochrome P450 2C19 (Homo sapiens) (UniProt P33261)
The assay can be described thus: CLD_CYP2C19_24hr: CellzDirect (CLD) Gene Expression Assay for xenobiotic metabolism (CYP2C19) at 24 hours (AID 2283687).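 Further: activity means mRNA induction above DMSO vehicle baseline.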 The method, boiled down: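 Primary human hepatocytes (two donor preparations) dosed daily with fresh test chemical in 0.2% DMSO vehicle; CYP2C19 mRNA induction measured at 24 h by quantitative nuclease protection assay with chemiluminescence, fitted for gain of signal versus DMSO.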

Read-out in assay [12]: Cytochrome P450 2C9 (Homo sapiens) (UniProt P11712)
Put plainly: CLD_CYP2C9_24hr: CellzDirect (CLD) Gene Expression Assay for xenobiotic metabolism (CYP2C9) at 24 hours (AID 2283688). The method, boiled down: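 Primary human hepatocytes from two donor preparations, dosed daily for two days at multiple concentrations; vehicle 0.2% DMSO. CYP2C9 mRNA induction at 24 h measured by qNPA chemiluminescence relative to DMSO; cytotoxicity annotated from morphology.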

Assay [13] is described as follows: Tanguay_ZF_120hpf_TR_legacy: (Legacy) Oregon State University Tanguay Lab 120 Hour Post-fertilization zebrafish Assay for Touch Response (AID 2283667). The gist of the method:
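Tropical 5D wild-type zebrafish embryos statically exposed to 120 hpf at 28°C, sealed and dark-covered, 0.64% DMSO final; touch response scored as present/absent by brightfield microscopy at 120 hpf. Trimethyltin chloride 5 uM positive control; dead embryos not scored.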

Read-out in assay [14]: Cytochrome P450 (CYP24A1_1), CYP24A1 (gene 1591)
Put plainly: LTEA_HepaRG_CYP24A1_1: Life Technologies and Expression Analysis (LTEA) Assay for Cytochrome P450 (CYP24A1_1) using HepaRG (AID 2283671; active means hit-call score of the fitted dose curve at least 0.9, where 1 is the maximum; inactive means score below 0.9). The settings on record: mRNA level, 48 h; actives raise or lower the signal. The gist of the method:
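Differentiated human HepaRG cells in serum-free induction medium, exposed 48 h in duplicate to eight half-log concentrations from 100 uM top, 0.5% DMSO. Transcript measured by TaqMan qRT-PCR, normalised to ACTB, GAPDH, POLR2A; bidirectional fitting versus DMSO.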

The nature of assay [15]: CLD_ACTIN_24hr: CellzDirect (CLD) Gene Expression Assay for Baseline Control (Actin) at 24 hours (AID 2283670). The method, boiled down:
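Primary human hepatocytes dosed over multiple concentrations with 0.2% DMSO vehicle; actin mRNA measured at 24 h by qNPA chemiluminescence. Background control endpoint, fitted as gain of signal versus DMSO.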

Read-out in assay [16]: Cytochrome P450 2B6 (Homo sapiens) (UniProt P20813)
The assay can be described thus: CLD_CYP2B6_6hr: CellzDirect (CLD) Gene Expression Assay for xenobiotic metabolism (CYP2B6) at 6 hours (AID 2283677).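 Further: actives raise CYP2B6 transcript above DMSO baseline so AC50 marks an inducer.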 The gist of the method:
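Primary human hepatocytes dosed with chemicals at multiple concentrations, vehicle 0.2% DMSO; CYP2B6 mRNA induction measured 6 h after dosing by quantitative nuclease protection assay with chemiluminescence, gain of signal fitted relative to DMSO.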

Read-out in assay [17]: organic anion transporter (SLCO1B1), SLCO1B1 (gene 10599)
Put plainly: CLD_SLCO1B1_6hr: CellzDirect (CLD) Gene Expression Assay for organic anion transporter (SLCO1B1) at 6 hours (AID 2283668).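 Further: active means mRNA induction above DMSO baseline.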 The method, boiled down: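 Primary human hepatocytes dosed daily with test chemicals (multiple concentrations) in 0.2% DMSO vehicle; harvested at 6 h. SLCO1B1 mRNA quantified by qNPA chemiluminescence, fitted as gain-of-signal versus DMSO; cytotoxicity from phase-contrast morphology flagged alongside.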

Read-out in assay [18]: glucuronosyltransferase (UGT1A1), UGT1A1 (gene 54658)
The assay can be described thus: CLD_UGT1A1_6hr: CellzDirect (CLD) Gene Expression Assay for glucuronosyltransferase (UGT1A1) at 6 hours (AID 2283672). The gist of the method: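 Primary human hepatocytes from two donor preparations, dosed with fresh solutions in 0.2% DMSO, harvested at 6 h. UGT1A1 mRNA measured by qNPA chemiluminescence; induction fitted upward versus DMSO.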

Records with an inconclusive call do not appear. Active and inactive are the calls of the source. How the source made its calls, unless noted: active means hit-call score of the fitted dose curve at least 0.9, where 1 is the maximum; inconclusive means response in the unintended direction; inactive means score below 0.9.

Sequence of Cytochrome P450 2C19 (Homo sapiens) (P33261 whole entry, looked up): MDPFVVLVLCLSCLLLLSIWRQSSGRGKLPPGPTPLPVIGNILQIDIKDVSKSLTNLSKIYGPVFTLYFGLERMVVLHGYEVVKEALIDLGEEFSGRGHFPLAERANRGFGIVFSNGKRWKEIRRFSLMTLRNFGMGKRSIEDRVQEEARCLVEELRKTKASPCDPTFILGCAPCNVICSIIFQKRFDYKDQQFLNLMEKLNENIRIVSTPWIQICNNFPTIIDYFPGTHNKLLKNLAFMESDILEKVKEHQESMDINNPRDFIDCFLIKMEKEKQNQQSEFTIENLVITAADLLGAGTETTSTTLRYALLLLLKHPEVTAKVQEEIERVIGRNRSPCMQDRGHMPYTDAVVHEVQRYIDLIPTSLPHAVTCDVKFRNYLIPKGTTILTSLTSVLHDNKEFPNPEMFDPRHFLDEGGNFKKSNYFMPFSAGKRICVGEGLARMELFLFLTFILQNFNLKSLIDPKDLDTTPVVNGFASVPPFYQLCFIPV
Sequence of Cytochrome P450 3A4 (Homo sapiens) (P08684 whole entry, looked up): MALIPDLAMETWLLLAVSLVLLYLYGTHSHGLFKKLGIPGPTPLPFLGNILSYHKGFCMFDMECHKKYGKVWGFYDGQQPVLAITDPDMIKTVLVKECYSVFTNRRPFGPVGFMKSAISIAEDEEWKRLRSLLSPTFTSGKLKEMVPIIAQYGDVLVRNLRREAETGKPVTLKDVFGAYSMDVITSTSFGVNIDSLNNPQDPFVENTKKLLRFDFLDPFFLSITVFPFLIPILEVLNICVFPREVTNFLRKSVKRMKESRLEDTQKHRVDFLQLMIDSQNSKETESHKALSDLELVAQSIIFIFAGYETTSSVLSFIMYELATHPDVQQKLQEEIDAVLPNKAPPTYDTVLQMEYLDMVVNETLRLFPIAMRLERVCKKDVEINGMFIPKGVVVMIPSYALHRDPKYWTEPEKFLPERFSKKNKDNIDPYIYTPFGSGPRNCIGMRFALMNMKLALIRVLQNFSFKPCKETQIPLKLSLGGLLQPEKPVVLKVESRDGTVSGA

Take `OCCOc1ccccc1`: the call in assay [1], in assay [2], in assay [3], in assay [4], in [5] and in assay [6] was inactive. Moreover, the compound was called inactive in assay [7], in [8], in assay [9], in [10], in assay [11] and in [12].

For `ClC1C(Cl)C(Cl)C(Cl)C(Cl)C1Cl` (centres undefined), the result in [1], in assay [2], in assay [13], in [14], in assay [7] and in assay [9] was inactive. Further, the compound was called inactive in assay [11] and in assay [12]. Further, the concentration at half-maximal activity (AC50) was 42600 nM (active) in assay [6] and 1390 nM (active) in assay [10].

As for `O=C(O)COc1ccc(Cl)cc1Cl`, the values for the AC50 in [1], in assay [16] and in [7] were 459 nM (active), 44.8 nM (active) and 490 nM (active), respectively. The outcome in assay [2], in assay [13], in [15], in assay [5], in [6] and in assay [8] was inactive. Besides, the result in [9], in assay [10] and in [11] was inactive.

`CCOC1Oc2ccc(OS(C)(=O)=O)cc2C1(C)C` (centres undefined): the figures for the AC50 in [1] and in assay [10] were 3970 nM (active) and 3120 nM (active), respectively. The outcome in assay [2], in [13], in assay [14], in [6], in [7] and in [8] was inactive. Also, the result in [9] and in [12] was inactive.

On to `CCS(=O)(=O)c1cccnc1S(=O)(=O)NC(=O)Nc1nc(OC)cc(OC)n1`, for which the result in [1], in assay [2], in assay [17], in assay [15], in assay [4] and in assay [5] was inactive. The compound was classed as inactive in assay [6], in assay [7], in assay [8], in [9], in assay [10] and in [11].

Consider `CCC(C)(C)C(=O)OC1=C(c2ccc(Cl)cc2Cl)C(=O)OC12CCCCC2`, for which the compound was classed as inactive in [2], in assay [13], in [18], in assay [4], in [16] and in [5]. In addition, the outcome in [7], in assay [8], in assay [9], in assay [10] and in assay [12] was inactive. The AC50 in [6] is 1890 nM (active).

Turning to `CC1(C)C(C=C(Cl)Cl)C1C(=O)OC(C#N)c1ccc(F)c(Oc2ccccc2)c1` (centres undefined), the AC50 is 20000 nM (active) in assay [1] and 345 nM (active) in assay [6]. Further, the result in [2], in [14], in assay [4], in [5], in assay [7] and in assay [8] was inactive. For the same compound, the result in assay [9], in [10], in assay [11] and in assay [12] was inactive.

As for `C#CCN1C(=O)COc2cc(F)c(N3C(=O)C4=C(CCCC4)C3=O)cc21`, the compound was called inactive in [2], in [13], in assay [17], in [5], in [7] and in assay [8]. In addition, the compound was called inactive in [9] and in assay [12]. For the same compound, the AC50 in assay [6] is 4150 nM (active); in [10] it was 20000 nM (active).

Turning to `COc1cc(OC)nc(NC(=O)NS(=O)(=O)c2cc(NC=O)ccc2C(=O)N(C)C)n1`, the result in assay [1], in [17], in [15], in [6], in [8] and in assay [9] was inactive. For the same compound, the result in [10], in assay [11] and in [12] was inactive.

In the case of `CNC(=O)Oc1ccccc1OC(C)C`, the outcome in assay [1], in assay [13], in [17], in assay [15], in assay [18] and in assay [5] was inactive. For the same compound, the result in [6], in assay [7] and in assay [8] was inactive. Also, in [10], the AC50 was 1600 nM (active).
